Only some compounds are listed: those with a hit (about 4.6% of all), similar ones and a draw of the others.
NALP3 yeast inh: inhibitors of NALP3 inflammasome in yeast; Yeast reconstituted NLRP3/ASC/caspase-1, beta-gal luminescence, 24 h; 330,000 compounds, 0.39% hits; AID 2825; inhibition, % at 10 µM;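 active means inhibition of 50% or more; inactive means inhibition below 50%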;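 further: plate controls were induced DMSO wells for no effect and uninduced yeast grown without galactose for full effect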
PfHsp90 yeast 2: inhibits growth of yeast expressing Plasmodium falciparum Hsp90; inhibition, % at 9.4 µM; S. cerevisiae expressing PfHsp90, BacTiter-Glo ATP, 48 h; yeast lacking PDR1 and PDR3 efflux regulators; 310,000 compounds, 0.32% hits;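 active means every replicate shows inhibition above about 80%, whatever the replicate mean, limit read from the data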;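 further: 0% = DMSO neutral controls and 100% = 20 µM radicicol positive controls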
tim10-1 inh: inhibits growth of tim10-1 mutant yeast; S. cerevisiae tim10-1 ts strain growth, BacTiter-Glo, 24 h; AID 463190; inhibition, % at 20 µM; 330,000 compounds, 2.2% hits;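 active means inhibition of at least 40%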;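 further: mutant grown at 25 °C; 0% = DMSO wells with yeast and 100% = wells holding no yeast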
tim23-1 inh: inhibits growth of tim23-1 mutant yeast; 330,000 compounds, 1.3% hits; inhibition, % at 20 µM; S. cerevisiae tim23-1 growth, BacTiter-Glo luminescence, 24 h;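 active means growth inhibition of the mutant yeast at or above 50%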;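 further: temperature-sensitive mutant grown at 25 °C; plate controls were DMSO-treated mutant yeast for no effect and medium wells lacking yeast for full effect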
TIM10 inh: inhibits growth of TIM10 yeast strain. 330,000 compounds, 1.4% hits. S. cerevisiae TIM10 strain growth, BacTiter-Glo luminescence, 24 h. inhibition, % at 10 µM. AID 463195;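 active means inhibition of 40% or more at the single tested concentration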;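 further: wild-type TIM10 isogenic control strain grown at permissive 25 °C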
SKKanGAS inh: blocks kanamycin growth of S. pyogenes SKKanGAS strain; AID 1662; inhibition, % at 7.5 µM; 300,000 compounds, 1.3% hits; BacTiter-Glo, 6 h;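 active means mean replicate score, as percent of positive control median, at least 50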;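 further: strain carries kanamycin resistance gene driven by streptokinase promoter and grows in 40 µg/ml kanamycin; loss of luminescence reflects streptokinase promoter inhibition or plain growth inhibition; 0% = median of DMSO wells and 100% = positive control at its reference dose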
tim23-1 conf: tim23-1 yeast growth inhibition, confirmed. inhibition, % at 20 µM. AID 463218. shares compounds with tim23-1 inh. 4,400 compounds, 83% hits. S. cerevisiae tim23-1 growth, BacTiter-Glo luminescence, 24 h;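 active means inhibition above about 39% in either of two replicate wells at 20 µM, limit read from the data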;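 further: temperature-sensitive tim23-1 mutant grown at 25 °C; 0% = DMSO wells with yeast and 100% = medium wells without yeast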
* = called active by the depositor; / = no result given.

SMILES | NALP3 yeast inh | PfHsp90 yeast 2 | tim10-1 inh | tim23-1 inh | TIM10 inh | SKKanGAS inh | tim23-1 conf
CCCCC(=O)NC(c1ccc(C(C)C)cc1)c1ccc2cccnc2c1O (stereo not given) | 21 | 90* | -20 | 58* | -23 | 88* | 59*
O=C(c1cc(Cl)ccc1O)N1CCN(S(=O)(=O)Cc2ccccc2)CC1 | 15 | 2 | 15 | 19 | 17 | / | /
O=C(CN(C(=O)CNC(=O)c1cccs1)c1ccccc1)NC1CCCCC1 | 13 | 11 | 9 | 4 | 2 | 1 | /
O=C(COC(=O)c1cc(=O)c2ccccc2o1)Nc1ccc2ccccc2c1 | 30 | -23 | 6 | 12 | -12 | -2 | /
N#CC(c1ccc(Cl)cc1)N1CCOCC1 (stereo not given) | 19 | -2 | -6 | 15 | 12 | 1 | /
COc1ccc(C2C(C#N)=C(N)N(c3sc4c(c3C#N)CCCC4)C3=C2C(=O)CC(C)(C)C3)cc1 (stereo not given) | 14 | / | 15 | 27 | 19 | 9 | /
O=C(Nc1ccccc1-c1nnn(CC(=O)N2CCCc3ccccc32)n1)c1ccc(Cl)cc1 | 5 | 16 | 24 | 56* | 27 | 2 | 26
O=C(CCSc1ccc(Cl)cc1)NC12CC3CC(CC(C3)C1)C2 | -11 | -5 | 38 | 52* | 40 | 20 | 46*
O=C(CCCOc1ccc(Cl)cc1Cl)NN1CCOCC1 | 15 | -6 | -4 | 15 | 4 | 4 | /
CC[C@@H]1C(c2ccc(F)cc2)=NN(c2ccc(Br)cc2)[C@H]1C(=O)N1CCOC1=O | / | -27 | 27 | 58* | 20 | / | 44*
Cc1ccc(-c2csc3ncnc(N4CCN(C(=O)c5ccco5)CC4)c23)cc1 | 18 | 12 | 29 | 51* | 31 | / | 42*
CN(C)S(=O)(=O)c1cccc(-c2nnc(SCC(=O)NCCCCCC(=O)O)n2-c2ccc(F)cc2)c1 | 9 | -4 | 6 | 2 | 9 | -1 | /
O=C(CSC1=N/C(=C/c2ccc(Cl)c(Cl)c2)C(=O)N1c1ccccc1F)NC1CC1 | 21 | -16 | 28 | 25 | 7 | 18 | /
O=C(c1ccc(Br)o1)N1CCN(c2ccccn2)CC1 | 16 | 6 | 11 | 9 | 5 | -5 | /
COc1ccc(CCNC(=S)Nc2cccc(C)c2C)cc1 | 12 | / | 31 | 50* | 23 | 6 | 28
Cc1noc(C)c1COC(=O)c1cnc(Cl)c(Cl)c1 | 15 | -47 | -71 | -64 | -57 | 0 | /
CN(/N=C\c1ccc(O)c(O)c1)c1nc(-c2ccccc2)cc(-c2ccccc2)n1 | 7 | 22 | 33 | 55* | 9 | 13 | 41*
Cc1noc2ncnc(Sc3c(Cl)cccc3Cl)c12 | -16 | 9 | 25 | 5 | 23 | 16 | /
O=C(/C=C/c1ccccc1Cl)OCC(=O)c1ccc[nH]1 | 5 | -3 | 7 | 53* | 11 | / | 45*
CN(CC(=O)O/N=C(\N)c1ccccn1)S(=O)(=O)c1ccc(Br)cc1 | 20 | -7 | 32 | 23 | 13 | -7 | /
Oc1ccc(N=C/C=C/c2ccc(Br)cc2)cc1-c1nc2ccccc2s1 | 25 | / | 23 | 64* | 30 | 20 | 44*
COc1ccc(N(CC(=O)Nc2ccc(C)c(F)c2)S(=O)(=O)c2c(C)noc2C)cc1 | -3 | -39 | 12 | 6 | 14 | 2 | /
CC1=CC(=C2C=CC(=O)C=C2)C=C(C)N1C | -2 | / | -8 | 2 | 6 | -6 | /
Cc1cccc(/C=c2\s/c(=C\C(=O)C(C)(C)C)[nH]c2=O)c1 | 11 | -47 | 25 | 50* | 10 | 77* | 54*
O=C(N/N=C/c1ccc(Br)s1)c1cccs1 | 24 | -11 | 19 | 57* | 35 | 15 | 63*
SMILES | NALP3 yeast inh | PfHsp90 yeast 2 | tim10-1 inh | tim23-1 inh | TIM10 inh | SKKanGAS inh | tim23-1 conf
CC1CCN(C(=O)Cn2c(=O)n(Cc3ccco3)c(=O)c3sccc32)CC1 | 19 | 2 | -16 | 7 | 15 | 2 | /
CC1=NN(c2ccc(C)c(C)c2)C(=O)/C1=C\C=C\c1ccc([N+](=O)[O-])o1 | 17 | 7 | -22 | 50* | 22 | 9 | -33
O=C(Cn1nc(Cl)nc1Cl)c1ccc2c(c1)OCCO2 | 6 | 29 | 26 | 55* | 16 | 1 | 38
O=C(CSc1nc(O)cc(=O)[nH]1)N1c2ccccc2Sc2ccccc21 | 4 | -87 | -9 | 16 | -1 | 12 | /
O=C(CNC(=O)COc1ccccc1)NCc1cccnc1 | -7 | -16 | 1 | 2 | -2 | 1 | /
Cn1c(=O)[nH]c(=O)c2c1nc(N1CCCCC1)n2CC(O)COc1ccccc1 (stereo not given) | -2 | 32 | 9 | 17 | -2 | -2 | /
C=CCn1c(C(CC)CC)nc2ccccc21 | -5 | / | 12 | 12 | 4 | 2 | /
COc1ccc(C(=O)NC2CCN(CC(=O)NCc3cccc(OC)c3)CC2)cc1 | 13 | -32 | -24 | -28 | 5 | 3 | /
COc1ccc(Cn2c(C)nc([N+](=O)[O-])c2SCC(=O)O)cc1[N+](=O)[O-] | 23 | -10 | 3 | 55* | -10 | 26 | 4
c1ccc2cc(OCc3nc4ccccc4[nH]3)ccc2c1 | 44 | 7 | 22 | 52* | 27 | 14 | 30
COc1ccc(Cl)cc1NS(=O)(=O)c1c(C)[nH]c(C)c1C(=O)N1CCCCC1 | 5 | 1 | -11 | 3 | 5 | 22 | /
Cc1csc2c(N3CCN(C(=O)Nc4ccc(Cl)c(Cl)c4)CC3)ncnc12 | 31 | 6 | 27 | 67* | 19 | 62* | 50*
COc1ccc(/C=C/C2=Nc3ccccc3NC(C)(C)C2)cc1OC | -4 | 9 | 19 | 51* | 13 | -9 | 43*
Clc1ccccc1CSc1cc2c(nn1)-c1ccccc1CC2 | 6 | 18 | 24 | 17 | 15 | 36 | /
Cc1cc(N)n2nc(C)c(-c3ccccc3)c2n1 | / | 16 | / | / | / | 13 | /
O=C(Cc1ccc(Br)cc1)N1CCOCC1 | 3 | -24 | 1 | 0 | 4 | -16 | /
CCC(C)Sc1ccc(-c2nc3cc(C)ccn3c2NC2CCCCC2)cc1 (stereo not given) | 16 | 26 | 24 | 56* | 32 | / | 47*
CCOc1ccccc1N1CCN(C(=S)NC(=O)C23CC4CC(CC(C4)C2)C3)CC1 | 12 | -1 | 34 | 51* | 35 | 3 | 31
O=C(Nc1ccc(F)c(S(=O)(=O)N2CCOCC2)c1)C1CCCCC1 | 6 | -19 | 11 | 9 | 7 | / | /
COC(=O)c1ccc(CNCC(O)COc2ccc(-c3ccccc3)cc2)cc1 (stereo not given) | 39 | -28 | -24 | -32 | 16 | 4 | /
COC(=O)c1c(C)cc(O)c(C=O)c1O | 8 | 0 | 9 | 56* | 0 | 1 | 45*
COC(=O)n1c(=S)oc2cc(Cl)ccc21 | 11 | / | 23 | 78* | 16 | -1 | 79*
CCOC(=O)C1C(C(=O)OC)=C(c2ccc(OC)cc2)c2ccc(OC)cc2N1S(=O)(=O)C(F)(F)F (stereo not given) | / | 10 | 20 | 39 | 4 | / | /

Source: PubChem
